The panel holds about 83,000 compounds, 20% with a hit somewhere; the sample as a whole holds those more often.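 A percent growth of 40 corresponds to 60% growth inhibition; 0 means no net growth; -100 means all cells died. Active threshold: below 10.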 Active and inactive are the calls of the source.

The subject of this assay is SN12C renal. The assay is described as follows: NCI-60 one-dose screen, 48 h (100 = growth as untreated, 0 = no growth, -100 = all killed). Particulars: 10 µM unless noted. As to the method: Growth inhibition of the SN12C human tumor cell line is measured as a screen for anti-cancer activity. Cells are grown in 96 well plates and exposed to the test compound for 48 hours. Compounds are tested at a single concentration, which is 10^-5 M for most compounds. The reported endpoint is percent growth (GI% or GIPRCNT), where numbers from 0 - 100% represent growth inhibition, and numbers from -100% - 0 represent cell death. For example, a value of 40 represents 60% growth inhibition. A value of 0 means no net growth occurred over the course of the experiment. A value of -40 indicates 40% of cells at the beginning of the experiment died by the end of the experiment. A value of -100 means all cells are dead at the end of the experiment.
NCI-60 Human Tumor Cell Lines Screen was performed using the standard one-dose NCI protocol, which is described in more detail at https://dtp.cancer.gov/discovery_development/nci-60/default.htm.
Compounds with GIPRCNT values below 10 were considered active. Activity score was based on GIPRCNT using the following formula: […]
Score is 0 for GIPRCNT values of 100 or above, 50 for GIPRCNT values of 0, and 100 for GIPRCNT values of -100.
Regarding `COc1ccc(-c2nc3sccn3c2/C=C/C(=O)c2c[nH]c3ccccc23)cc1`, the growth was 71.7% (inactive).

With `O=C1N(c2ccccc2)C(=S)N[C@]12[C@H](c1ccccc1)C1CCCN1[C@]21C(=O)NC2C=CC(Cl)=C[C@H]21` (stereo not given in full), the growth is 98% (inactive).

For the molecule `CCN(CCO)CC(=O)c1cc(Cl)cc(Cl)c1Cl`, the growth was 100% (inactive). For the molecule `Cc1ccc(S(=O)(=O)Nc2sccc2-c2nc(-c3ccccc3)no2)cc1`, the growth was 95.1% (inactive). Turning to `C[C@H]1[C@H]2C3=CC[C@@H]4[C@@]5(C)C/C(=C/c6ccncc6)C(=O)C(C)(C)[C@@H]5CC[C@@]4(C)[C@]3(C)CC[C@@]2(C(=O)N2CCN(C)CC2)CC[C@@H]1C`, the growth was 78.9% (inactive). For `CN1C[C@@H](c2ccc(Cl)cc2)[C@]2(NC(=S)N(c3ccccc3)C2=O)[C@@]12C(=O)NC1C=CC(Br)=C[C@H]12` (stereo not given in full), the growth is 46.1% (inactive). Turning to `Nc1c(-c2nc3ccccc3c(=O)[nH]2)nnn1-c1ccc(Cl)cc1`, the growth is 95.4% (inactive).

With `CCn1c(Sc2nnc(Nc3ccccc3)s2)nc2c1c(=O)n(C)c(=O)n2C`, the growth was 96.4% (inactive). For `CCN1CCN(c2ccc(Nc3cc(-c4cccnc4Nc4c(Cl)c(OC)cc(OC)c4Cl)ncn3)cc2)CC1`, the growth is 56.6% (inactive).

Take `N#Cc1cnn2c(-c3ccc(Cl)cc3)nc(NCCc3ccccc3)nc12`: the growth was 99.6% (inactive). Consider `CCCCNCC(=O)Nc1ccc(C(=O)OCC)cc1`, for which the growth was 104% (inactive). Turning to `CNC(=O)c1cc(Oc2ccc3nc(NC(=O)Nc4cc(C(F)(F)F)cc(C(F)(F)F)c4)sc3c2)ccn1`, the growth was -18.7% (active). Turning to `COc1ccc(/C=C2\COc3ccc(O)cc3C2=O)cc1OC`, the growth was 59.3% (inactive).

Take `CC(C)c1ccc(C(=O)OC(=O)c2ccc(C(C)C)cc2)cc1`: the growth is 98.7% (inactive). Consider `Cc1ccc(NSc2ccccc2[N+](=O)[O-])cc1`, for which the growth was 40.3% (inactive). Consider `CN(C)c1ccc(/C=C2\C=C(c3ccccc3)N(CCc3ccccc3)C2=O)cc1`, for which the growth is 89.8% (inactive).

With `COc1cc2cc(Oc3ccc(NC(=O)Nc4cc(C(F)(F)F)cc(C(F)(F)F)c4)cc3)c(C)nc2cc1OCCN1CCCCC1`, the growth is -92.6% (active). In the case of `CCOC(=O)c1sc(-c2ccc(OS(=O)(=O)c3ccc(C(C)(C)C)cc3)c(C=O)c2)nc1C`, the growth was 32.1% (inactive). Then `CCNCCNc1cc(-c2cccc(C(F)(F)F)c2)c(C#N)c2nc3ccccc3n12`, with -47% (active). Turning to `Cc1nc2ccccc2c(/C=C/c2ccc(Cl)cc2)c1C(=O)/C=C/c1ccc(Cl)cc1`, the growth was -61.6% (active).

As for `COc1cc2nc(Nc3ccc(F)cc3)nc(N)c2cc1OC`, the growth was 92% (inactive).

Consider `COc1ccc(N(C)c2nc(Cl)nc3cnn(C)c23)cc1`, for which the growth was 27.8% (inactive). With `CCN(CC)CCCC(C)NCc1ccccc1` (stereo not given), the growth is 102% (inactive). Turning to `OC(COc1cccc2ccccc12)CN1CCN(c2ccccc2)CC1` (stereo not given), the growth is 98.7% (inactive). `C=C1C(=O)O[C@H]2[C@H]1CC/C(Cn1cc(CNCCc3c[nH]c4ccc(Cl)cc34)nn1)=C\CC[C@@]1(C)O[C@@H]21`: the growth was 58.6% (inactive). Then `CNC=O`, with 99.8% (inactive).

Regarding `C[C@@H]1C(=O)N(C[C@@H](Cc2ccccc2)NC(=O)OCc2ccccc2)[C@]1(Cc1ccccc1)C(=O)OCc1ccccc1`, the growth is 41.7% (inactive). As to `C/C(Cc1ccc(Cl)cc1)=C(/c1ccc(Cl)cc1)c1ccc(OCCN(C)C)cc1`, the growth was 47.9% (inactive). In the case of `CCCCN1CCN(c2ccc3nc(-c4ccc5nc(-c6ccc(OCC)c(OCC)c6)[nH]c5c4)[nH]c3c2)CC1`, the growth was 18.8% (inactive). As to `CCN(CC)N=Nc1nn(C(=O)Nc2ccc(Cc3ccccc3)cc2)c2ccc(Cl)cc12`, the growth is 83.1% (inactive). Regarding `CC(=O)C(C(C)=O)c1nc2sc3cc(Cl)ccc3n2c(=N)c1C#N`, the growth is 90% (inactive). Then `COc1ccc(-c2cc(-c3cc(OC)ccc3O)[nH]c(=O)c2C#N)cc1`, with 66.3% (inactive); and `O=[N+]([O-])c1ccc(-c2cc3c(Nc4ccc(Sc5nc6ccccc6s5)c(Cl)c4)ncnc3s2)cc1`, with 28.6% (inactive). Regarding `Cc1nc(-c2ccccc2)cc2c(O)c(C(=O)N/N=C/c3ccc(N(C)C)cc3)[nH]c(=O)c12`, the growth was 82% (inactive). With `c1ccc([P+](CCCc2n(Cc3ccc4ccccc4c3)c3ccccc3[n+]2Cc2ccc3ccccc3c2)(c2ccccc2)c2ccccc2)cc1`, the growth is 55% (inactive). Consider `CCCCCCCSc1ccc(C(=O)O)cc1`, for which the growth was 93.2% (inactive).

As to `Cn1nnnc1-c1ccc(N)cc1`, the growth is 110% (inactive). For `Cc1cc(=O)c2cc3nc(-c4cccnc4)oc3c(Br)c2o1`, the growth was 110% (inactive). Then `CCCCCCNCc1cc(C(C)(C)C)cc(CNCCCCCC)c1O`, with -42.2% (active); and `NC(N)=N/N=C(/c1ccccc1)c1ccc(N)cc1`, with 96.2% (inactive).

The values above are taken from PubChem BioAssay (NCI).
